Experimental data reported in paper PMC5540273 (PLoS ONE, 2017).

Legend:
Settings in all cases: concentration: 1 μM, replicates: in singlicate; n = 1
CDKL2 = system: CDKL2
CDKL3 = system: CDKL3
CDKL5 = system: CDKL5
CHEK1 = system: CHEK1
CHEK2 = system: CHEK2
CIT = system: CIT
CLK1 = system: CLK1
CLK2 = system: CLK2
CLK3 = system: CLK3
CLK4 = system: CLK4
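Note: KINOMEscan kinase panel screen.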

| Structure (SMILES) | %Inh (CDKL2) [%] | %Inh (CDKL3) [%] | %Inh (CDKL5) [%] | %Inh (CHEK1) [%] | %Inh (CHEK2) [%] | %Inh (CIT) [%] | %Inh (CLK1) [%] | %Inh (CLK2) [%] | %Inh (CLK3) [%] | %Inh (CLK4) [%] |
| --- | --- | --- | --- | --- | --- | --- | --- | --- | --- | --- |
| CCC(CC)(CC)n1cnc2c(N)ncnc21 [SKF-97620] | 0 | 0 | 23 | 0 | 0 | 13 | 0 | 0 | 6 | 16 |
| CCCc1ccc(S(=O)(=O)NC2CCN(c3ccnc(Nc4ccc(OC)cc4)n3)C2)cc1 (stereo not drawn) [GSK1379737] | 19 | 0 | 0 | 0 | 15 | 32 | 23 | 0 | 0 | 6 |
| Nc1nc(-c2ccc3c(N)n[nH]c3c2)cc(N2CCC[C@@H](C(=O)Nc3ccccc3)C2)n1.O=C(O)C(F)(F)F.O=C(O)C(F)(F)F [GSK2288359] | 6 | 0 | 2 | 0 | 0 | 23 | 45 | 29 | 8 | 21 |
| CS(=O)(=O)CCNCc1nc(-c2ccc3ncnc(Nc4ccc(OCc5cccc(F)c5)c(Cl)c4)c3c2)cs1.Cl [GW583340] | 2 | 0 | 0 | 0 | 0 | 23 | 33 | 0 | 12 | 0 |
| Cc1cccc(-c2nc(Nc3ccc4[nH]nnc4c3)c3ccccc3n2)n1 [GW867587] | 25 | 0 | 0 | 0 | 0 | 15 | 0 | 0 | 0 | 0 |
| O=C(NCCCN1CCCC1=O)c1cnc(NCc2cc(Cl)ccc2Cl)nc1NC1CCNCC1 | 0 | 20 | 0 | 0 | 6 | 0 | 0 | 0 | 0 | 0 |
| NC(=O)c1sc(-n2cnc3ccccc32)cc1OCc1ccccc1F [GSK1024306] | 22 | 0 | 0 | 0 | 0 | 39 | 37 | 0 | 0 | 42 |
| COc1cc2c(Nc3cccc(NC(=O)c4ccccc4)c3)ncnc2cc1OCCCN1CCOCC1 [GSK223810] | 3 | 0 | 0 | 0 | 0 | 29 | 10 | 10 | 0 | 16 |
| Nc1nc(-c2cccnc2)c(-c2ccnc3ccccc23)s1 [GW684083] | 20 | 0 | 0 | 0 | 11 | 45 | 14 | 0 | 100 | 38 |
| N#Cc1ccc(Oc2ccc(Nc3ncnc4cc[nH]c34)cc2Cl)cc1 | 15 | 3 | 14 | 4 | 19 | 22 | 25 | 19 | 3 | 21 |
| Oc1ccc2ncnc(Nc3ccc(OCc4ccccc4)cc3)c2c1 [GI262866] | 0 | 0 | 7 | 8 | 23 | 0 | 37 | 0 | 21 | 19 |
| FC(F)(F)c1ccc(-c2nn3ncccc3c2-c2ccnc(Nc3cccc(C(F)(F)F)c3)n2)cc1 [GW828205] | 0 | 0 | 0 | 0 | 0 | 16 | 4 | 0 | 0 | 0 |
| COc1ccc(-c2oc3ncnc(N)c3c2-c2ccc(OC)cc2)cc1 [SB-589132] | 2 | 0 | 2 | 0 | 0 | 0 | 29 | 0 | 0 | 0 |
| COC(=O)c1c(-c2ccccc2)c2cc(Cl)ccc2c(=O)n1Cc1ccc(S(C)(=O)=O)cc1 | 0 | 0 | 33 | 0 | 10 | 4 | 3 | 0 | 10 | 10 |
| CNc1nccc(-c2c(-c3ccc(F)cc3)ncn2CCCN2CCOCC2)n1 [SB-222516] | 6 | 10 | 2 | 0 | 43 | 0 | 4 | 16 | 18 | 3 |
| O=C(CCO)NCCn1ccc2ncnc(Nc3ccc(Oc4cccc(C(F)(F)F)c4)c(Cl)c3)c21 | 9 | 0 | 0 | 0 | 0 | 0 | 1 | 0 | 0 | 5 |
| Cl.c1ccc(Cn2ccc3cc(Nc4ncnc5ccccc45)ccc32)cc1 [GW275568] | 4 | 8 | 0 | 2 | 27 | 5 | 26 | 10 | 59 | 0 |
| Cc1ccc(NC(=O)c2cccc(C#N)c2)cc1-c1ccc(C(=O)Nc2ccncc2)cc1 [GSK1398463] | 40 | 0 | 11 | 19 | 0 | 47 | 29 | 0 | 23 | 24 |
| Fc1cccc(COc2ccc(Nc3ncnc4sc(-c5ccc[nH]5)cc34)cc2Cl)c1 [GW707818] | 14 | 0 | 0 | 7 | 21 | 27 | 29 | 8 | 0 | 100 |
| O=C(Nc1n[nH]c2nc(-c3ccco3)c(Br)cc12)c1ccc(CN2CCCC2)cc1.O=C(O)[C@H](O)[C@@H](O)C(=O)O [SB-742352] | 62 | 0 | 0 | 0 | 0 | 0 | 16 | 12 | 0 | 8 |
| Cn1cc(-c2ccc3c(c2)CCN3C(=O)Cc2cccc(C(F)(F)F)c2)c2c(N)ncnc21 [GSK2606414] | 15 | 0 | 0 | 19 | 0 | 11 | 22 | 0 | 0 | 19 |
| COc1ccc(Nc2nccc(N3CCC(NC(=O)Nc4ccc5c(c4)OCO5)C3)n2)cc1 (stereo not drawn) [GSK1379745] | 8 | 0 | 0 | 1 | 0 | 0 | 15 | 1 | 9 | 19 |
| Cl.O=S(=O)(c1cccc(F)c1)c1ccc(Nc2ncnc3cc(Br)sc23)cc1Cl [GSK306886] | 19 | 0 | 0 | 0 | 0 | 23 | 23 | 0 | 0 | 0 |
| CNc1nccc(-c2c(-c3ccc(F)cc3)ncn2C2CCN(C)CC2)n1 [SB-222903] | 0 | 0 | 0 | 0 | 6 | 53 | 0 | 3 | 12 | 0 |
| O=C(c1ccc(-c2cc(-c3c[nH]nc3-c3ccccn3)ccn2)cc1)N1CCCC1 [GW792479] | 24 | 3 | 0 | 0 | 0 | 18 | 0 | 8 | 0 | 0 |
| Cn1ccc2ncnc(Oc3ccc(NC(=O)Nc4cccnc4)c(Cl)c3)c21 | 3 | 13 | 14 | 0 | 9 | 5 | 0 | 5 | 4 | 32 |
| C[C@H]1CC[C@@H](C(=O)Nc2ccccc2)CN1c1cc(-c2ccc3c(N)n[nH]c3c2)nc(N)n1 [GSK2283293] | 17 | 0 | 0 | 0 | 0 | 32 | 18 | 0 | 0 | 21 |
| Clc1ccc(-c2cc(-c3c[nH]nc3-c3ccccn3)ccn2)cc1 [GW681251] | 11 | 22 | 0 | 0 | 0 | 4 | 13 | 0 | 4 | 20 |
| c1ccc(-c2ccc3c(-c4ccnc(Nc5ccc6c(c5)OCCO6)n4)cnn3n2)cc1 [GW818941] | 16 | 0 | 0 | 0 | 0 | 6 | 52 | 42 | 0 | 58 |
| COc1ccc(Nc2nccc(N3CCC(NC(=O)c4cccc(NC(C)=O)c4)C3)n2)cc1 (stereo not drawn) [GSK1379732] | 18 | 0 | 0 | 0 | 41 | 43 | 21 | 0 | 0 | 12 |
